Laboratory results: the supplement of paper PMC10849652
About 8,800 targets were measured; listed, in parts, are those with a hit and a random draw of the rest. About 0.5% of all pairs of compound and target were hits. Unmarked numbers belong to inactive results.

compound: CNC(=O)C1=CC=CC=C1NC2=NC(=NC=C2Cl)NC3=C(C=C(C=C3)N4CCOCC4)OC; assay: log2 fold change, soluble protein after heating vs DMSO (PISA); higher = thermal stabilisation; K562 lysate, 10 uM; active = over 0.2 and 3.5 SD of the protein, either way, in both replicates (recomputed)
Procedure, shortened: (§1)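 Pellets of K562 cells were dounce-homogenised in PBS pH 7.4 with 1 mM MgCl2, and the crude extract was held at 1 mg/mL protein for a 30 min treatment with 10 μM compound. Aliquots were heated for 3 min over 48°C-58°C and pooled before NP-40 was added to 0.5% at 4°C. The supernatant from 21,000xg for 90 min was quantified by TMTpro 16plex LC-MS/MS with channel sums equalised. Values are reported from duplicates as log-two fold change in thermal stability relative to solvent controls.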

UniProt O15067, sequence (O15067 whole entry, looked up): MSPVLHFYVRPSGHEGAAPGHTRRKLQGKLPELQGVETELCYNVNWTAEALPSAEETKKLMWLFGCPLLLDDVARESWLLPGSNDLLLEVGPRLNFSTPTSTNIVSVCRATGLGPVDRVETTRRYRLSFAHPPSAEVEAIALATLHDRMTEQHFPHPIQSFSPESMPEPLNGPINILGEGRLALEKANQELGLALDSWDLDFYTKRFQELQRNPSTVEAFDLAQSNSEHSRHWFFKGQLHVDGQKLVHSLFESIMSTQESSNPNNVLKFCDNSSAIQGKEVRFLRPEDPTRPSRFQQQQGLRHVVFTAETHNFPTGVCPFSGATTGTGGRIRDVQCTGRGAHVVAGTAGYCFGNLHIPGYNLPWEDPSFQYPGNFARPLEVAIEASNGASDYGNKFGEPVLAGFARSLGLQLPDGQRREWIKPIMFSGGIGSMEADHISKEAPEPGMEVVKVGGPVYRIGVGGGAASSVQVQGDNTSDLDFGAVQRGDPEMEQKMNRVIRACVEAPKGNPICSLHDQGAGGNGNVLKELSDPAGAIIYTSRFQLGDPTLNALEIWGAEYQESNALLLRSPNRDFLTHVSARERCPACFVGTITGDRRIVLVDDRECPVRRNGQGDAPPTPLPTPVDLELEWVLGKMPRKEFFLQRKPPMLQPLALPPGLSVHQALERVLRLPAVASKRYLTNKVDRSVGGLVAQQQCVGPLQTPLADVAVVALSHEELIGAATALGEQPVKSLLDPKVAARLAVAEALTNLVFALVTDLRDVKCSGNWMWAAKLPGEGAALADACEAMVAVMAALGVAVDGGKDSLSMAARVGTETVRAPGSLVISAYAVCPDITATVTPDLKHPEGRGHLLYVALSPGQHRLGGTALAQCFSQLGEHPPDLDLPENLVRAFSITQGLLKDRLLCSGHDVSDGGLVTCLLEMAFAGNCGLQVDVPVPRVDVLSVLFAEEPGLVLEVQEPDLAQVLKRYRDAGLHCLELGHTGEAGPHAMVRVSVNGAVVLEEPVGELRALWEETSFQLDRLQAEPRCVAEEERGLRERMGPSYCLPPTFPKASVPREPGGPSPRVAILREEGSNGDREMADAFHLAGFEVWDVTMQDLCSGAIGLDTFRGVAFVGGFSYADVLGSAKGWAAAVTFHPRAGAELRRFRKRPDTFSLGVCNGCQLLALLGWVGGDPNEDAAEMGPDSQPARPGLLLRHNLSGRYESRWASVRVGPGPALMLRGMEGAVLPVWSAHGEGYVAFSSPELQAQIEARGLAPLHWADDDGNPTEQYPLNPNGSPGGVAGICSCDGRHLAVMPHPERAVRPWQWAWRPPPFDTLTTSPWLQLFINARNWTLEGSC
UniProt Q13356, sequence (Q13356 whole entry, looked up): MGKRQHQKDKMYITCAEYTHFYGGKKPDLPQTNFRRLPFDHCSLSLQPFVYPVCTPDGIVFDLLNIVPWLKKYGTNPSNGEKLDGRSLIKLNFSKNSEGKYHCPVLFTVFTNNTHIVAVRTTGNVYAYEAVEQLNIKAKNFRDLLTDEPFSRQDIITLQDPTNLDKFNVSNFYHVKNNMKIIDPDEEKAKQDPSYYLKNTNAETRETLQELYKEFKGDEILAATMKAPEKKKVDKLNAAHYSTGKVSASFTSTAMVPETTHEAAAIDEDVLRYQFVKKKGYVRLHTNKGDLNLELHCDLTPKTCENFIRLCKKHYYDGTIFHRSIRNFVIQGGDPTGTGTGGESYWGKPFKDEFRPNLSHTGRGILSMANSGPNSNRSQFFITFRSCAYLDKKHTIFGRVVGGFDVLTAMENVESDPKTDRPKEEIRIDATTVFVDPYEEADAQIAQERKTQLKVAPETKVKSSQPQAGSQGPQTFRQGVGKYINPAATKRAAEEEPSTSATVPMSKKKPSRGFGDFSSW
UniProt O00408, sequence (O00408 whole entry, looked up): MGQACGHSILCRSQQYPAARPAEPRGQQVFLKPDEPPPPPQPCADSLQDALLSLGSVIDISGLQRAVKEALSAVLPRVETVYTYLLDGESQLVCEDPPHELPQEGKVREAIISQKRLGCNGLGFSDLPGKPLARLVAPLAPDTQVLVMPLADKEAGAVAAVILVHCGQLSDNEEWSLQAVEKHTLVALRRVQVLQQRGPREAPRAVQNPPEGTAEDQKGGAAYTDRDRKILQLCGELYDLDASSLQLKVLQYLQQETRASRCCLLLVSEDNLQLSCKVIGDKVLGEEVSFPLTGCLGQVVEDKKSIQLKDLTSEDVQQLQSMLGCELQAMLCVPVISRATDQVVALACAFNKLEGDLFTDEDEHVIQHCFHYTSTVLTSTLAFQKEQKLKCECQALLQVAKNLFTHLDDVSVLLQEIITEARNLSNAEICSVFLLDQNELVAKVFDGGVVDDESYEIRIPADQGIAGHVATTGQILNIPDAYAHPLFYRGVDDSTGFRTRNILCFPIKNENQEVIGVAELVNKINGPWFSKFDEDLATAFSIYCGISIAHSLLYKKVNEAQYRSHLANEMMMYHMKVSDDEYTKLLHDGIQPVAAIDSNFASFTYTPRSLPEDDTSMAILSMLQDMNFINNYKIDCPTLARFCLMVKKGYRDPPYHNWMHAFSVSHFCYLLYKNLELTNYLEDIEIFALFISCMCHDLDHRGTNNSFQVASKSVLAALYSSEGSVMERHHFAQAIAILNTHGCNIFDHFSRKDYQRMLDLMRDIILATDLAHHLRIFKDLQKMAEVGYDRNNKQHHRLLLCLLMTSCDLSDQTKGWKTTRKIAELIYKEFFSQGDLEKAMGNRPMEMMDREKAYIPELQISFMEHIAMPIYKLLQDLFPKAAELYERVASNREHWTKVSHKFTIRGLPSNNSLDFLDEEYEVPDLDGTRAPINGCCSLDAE
UniProt Q96CD2, sequence (Q96CD2 whole entry, looked up): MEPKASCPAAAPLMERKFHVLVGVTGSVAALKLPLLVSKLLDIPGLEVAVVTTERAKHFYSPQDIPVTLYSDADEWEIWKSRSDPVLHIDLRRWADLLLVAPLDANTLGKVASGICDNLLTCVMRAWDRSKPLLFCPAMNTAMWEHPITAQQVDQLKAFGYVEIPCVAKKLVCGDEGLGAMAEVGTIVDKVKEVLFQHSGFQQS
UniProt Q29RF7, sequence (Q29RF7 whole entry, looked up): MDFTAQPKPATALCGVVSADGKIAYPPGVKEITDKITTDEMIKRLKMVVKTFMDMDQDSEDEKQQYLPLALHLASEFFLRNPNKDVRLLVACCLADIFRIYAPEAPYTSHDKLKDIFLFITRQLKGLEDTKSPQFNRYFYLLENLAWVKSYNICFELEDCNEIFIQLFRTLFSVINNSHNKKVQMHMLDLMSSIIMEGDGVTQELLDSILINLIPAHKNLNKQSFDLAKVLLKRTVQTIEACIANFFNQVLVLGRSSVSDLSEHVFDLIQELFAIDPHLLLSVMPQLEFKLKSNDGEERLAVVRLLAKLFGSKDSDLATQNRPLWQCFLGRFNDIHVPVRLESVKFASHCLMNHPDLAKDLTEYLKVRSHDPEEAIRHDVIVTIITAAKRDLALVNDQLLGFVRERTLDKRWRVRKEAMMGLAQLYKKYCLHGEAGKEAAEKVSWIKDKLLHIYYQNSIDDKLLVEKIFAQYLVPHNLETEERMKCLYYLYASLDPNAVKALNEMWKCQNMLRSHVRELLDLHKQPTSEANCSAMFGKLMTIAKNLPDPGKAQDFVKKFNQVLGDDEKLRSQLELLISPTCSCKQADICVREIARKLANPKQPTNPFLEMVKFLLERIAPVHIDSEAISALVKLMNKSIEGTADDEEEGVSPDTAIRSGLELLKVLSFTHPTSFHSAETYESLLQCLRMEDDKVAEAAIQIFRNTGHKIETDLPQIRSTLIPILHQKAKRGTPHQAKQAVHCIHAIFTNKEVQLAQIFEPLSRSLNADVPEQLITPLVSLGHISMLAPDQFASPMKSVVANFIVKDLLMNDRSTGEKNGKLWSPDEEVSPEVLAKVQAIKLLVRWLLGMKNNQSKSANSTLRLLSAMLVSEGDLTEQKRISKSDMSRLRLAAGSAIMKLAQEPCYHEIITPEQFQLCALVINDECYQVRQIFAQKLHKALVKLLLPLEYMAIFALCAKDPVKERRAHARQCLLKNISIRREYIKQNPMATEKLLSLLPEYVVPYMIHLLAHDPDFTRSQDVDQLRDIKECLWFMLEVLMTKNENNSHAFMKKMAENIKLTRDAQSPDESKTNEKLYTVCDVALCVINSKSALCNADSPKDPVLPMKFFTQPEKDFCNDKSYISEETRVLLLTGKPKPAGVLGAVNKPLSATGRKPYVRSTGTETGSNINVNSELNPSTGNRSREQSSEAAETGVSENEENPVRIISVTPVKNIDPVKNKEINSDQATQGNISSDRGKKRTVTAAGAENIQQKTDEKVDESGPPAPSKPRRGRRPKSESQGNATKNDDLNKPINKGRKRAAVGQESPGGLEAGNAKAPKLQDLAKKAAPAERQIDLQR
UniProt Q13492, sequence (Q13492 whole entry, looked up): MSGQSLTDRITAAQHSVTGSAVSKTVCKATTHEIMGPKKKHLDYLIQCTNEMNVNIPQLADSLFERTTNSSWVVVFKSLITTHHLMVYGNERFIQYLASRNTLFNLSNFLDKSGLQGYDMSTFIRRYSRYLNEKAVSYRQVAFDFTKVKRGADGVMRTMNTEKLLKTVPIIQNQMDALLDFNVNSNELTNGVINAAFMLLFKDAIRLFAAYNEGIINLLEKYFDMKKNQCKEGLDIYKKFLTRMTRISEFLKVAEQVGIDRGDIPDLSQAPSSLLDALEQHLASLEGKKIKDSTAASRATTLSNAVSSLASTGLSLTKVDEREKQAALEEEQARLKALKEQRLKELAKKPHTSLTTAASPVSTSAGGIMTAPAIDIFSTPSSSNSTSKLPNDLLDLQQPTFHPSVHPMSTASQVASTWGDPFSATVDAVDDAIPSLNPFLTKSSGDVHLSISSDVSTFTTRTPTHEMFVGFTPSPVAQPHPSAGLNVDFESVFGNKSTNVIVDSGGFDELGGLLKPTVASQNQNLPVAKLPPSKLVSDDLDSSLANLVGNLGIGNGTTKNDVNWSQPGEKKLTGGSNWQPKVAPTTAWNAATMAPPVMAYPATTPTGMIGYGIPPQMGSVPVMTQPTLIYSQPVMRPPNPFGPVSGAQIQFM

Target | log2 fold change
PUS1 (UniProt Q9Y606) | -0.008
PTPN23 (UniProt Q9H3S7) | -0.03
PDCD6IP (UniProt Q8WUM4) | -0.002
PMS2 (UniProt P54278) | 0.03
PSTPIP2 (UniProt Q9H939) | 0.031
PUM1 isoform 3 (UniProt Q14671) | -0.017
PICALM (UniProt Q13492) | -0.032
PTPN1 (UniProt P18031) | 0.018
PPP2R5C isoform 5 (UniProt Q13362) | 0.012
POLD3 (UniProt Q15054) | 0.099
PIP4K2A (UniProt P48426) | 0.006
PDS5A (UniProt Q29RF7) | 0.016
PFN1 (UniProt P07737) | -0.007
PLXNB2 (UniProt O15031) | 0.009
PFAS (UniProt O15067) | 0.009
PITRM1 isoform 2 (UniProt Q5JRX3) | 0.023
PPP1R8 (UniProt Q12972) | -0.025
PLEKHF1 (UniProt Q96S99) | 0.058
PRKACB isoform 2 (UniProt P22694) | 0.011
PIP4K2C (UniProt Q8TBX8) | 0.125

Target | log2 fold change
PDPK1 (UniProt O15530) | 0.107
PIK3C3 (UniProt Q8NEB9) | -0.019
PHOSPHO2 (UniProt Q8TCD6) | -0.026
PFKP (UniProt Q01813) | 0.029
PHKG2 (UniProt P15735) | 0.268
PPCDC (UniProt Q96CD2) | -0.053
PDE2A (UniProt O00408) | 0.044
PRKCB isoform 2 (UniProt P05771) | -0.029
PIP4P2 (UniProt Q8N4L2) | -0.021
PHKA1 (UniProt P46020) | 0.168
PIK3R2 (UniProt O00459) | 0.027
PSMB9 (UniProt P28065) | 0.006
PHACTR4 isoform 2 (UniProt Q8IZ21) | -0.024
PI4K2A (UniProt Q9BTU6) | 0.021
PDE4DIP isoform 4 (UniProt Q5VU43) | -0.003
PDXDC1 (UniProt Q6P996) | -0.007
PPIL2 (UniProt Q13356) | -0.006
PRRC2A (UniProt P48634) | -0.001
PCBP3 (UniProt P57721) | 0.022

compound: CNC(=O)c1ccc(Nc2ncc(C(F)(F)F)c(NCc3nccnc3N(C)S(C)(=O)=O)n2)cc1 [defactinib]; assay: as above
Procedure, shortened: as §1

Target | log2 fold change
PUS1 (UniProt Q9Y606) | 0.002
PTPN23 (UniProt Q9H3S7) | -0.018
PDCD6IP (UniProt Q8WUM4) | -0.021
PMS2 (UniProt P54278) | 0.021
PSTPIP2 (UniProt Q9H939) | -0.016
PUM1 isoform 3 (UniProt Q14671) | 0.017
PICALM (UniProt Q13492) | -0.037
PTPN1 (UniProt P18031) | 0.015
PPP2R5C isoform 5 (UniProt Q13362) | 0.029
POLD3 (UniProt Q15054) | -0.033
PIP4K2A (UniProt P48426) | 0.065
PDS5A (UniProt Q29RF7) | 0.016
PFN1 (UniProt P07737) | 0.006
PLXNB2 (UniProt O15031) | 0.002
PFAS (UniProt O15067) | 0.022
PITRM1 isoform 2 (UniProt Q5JRX3) | 0.008
PPP1R8 (UniProt Q12972) | -0.003
PLEKHF1 (UniProt Q96S99) | -0.007
PRKACB isoform 2 (UniProt P22694) | 0.117
PIP4K2C (UniProt Q8TBX8) | 0.092

Target | log2 fold change
PDPK1 (UniProt O15530) | 0.21
PIK3C3 (UniProt Q8NEB9) | -0.004
PHOSPHO2 (UniProt Q8TCD6) | -0.008
PFKP (UniProt Q01813) | -0.009
PHKG2 (UniProt P15735) | 0.001
PPCDC (UniProt Q96CD2) | -0.037
PDE2A (UniProt O00408) | -0.24
PRKCB isoform 2 (UniProt P05771) | -0.019
PIP4P2 (UniProt Q8N4L2) | -0.009
PHKA1 (UniProt P46020) | 0.08
PIK3R2 (UniProt O00459) | 0.017
PSMB9 (UniProt P28065) | 0.034
PHACTR4 isoform 2 (UniProt Q8IZ21) | 0.012
PI4K2A (UniProt Q9BTU6) | -0.023
PDE4DIP isoform 4 (UniProt Q5VU43) | -0.018
PDXDC1 (UniProt Q6P996) | 0.034
PPIL2 (UniProt Q13356) | -0.024
PRRC2A (UniProt P48634) | 0.046
PCBP3 (UniProt P57721) | -0.039
